Out of some 310,000 compounds screened, about 14,000 (4.5%) showed an effect of 50% or more. The effect is printed as a negative number. The sample holds strong results, similar compounds and a random draw of the others, so the mix is not that of the screen.
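Further: peak tail current of the secondary pulse compared with the same well before compound.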

In this assay the target is human ether-à-go-go-related gene (hERG) potassium channel (human, UniProt Q12809). Briefly: primary screen, population patch clamp on CHO cells stably expressing hERG; higher = less effect of the substance.
human ether-à-go-go-related gene (hERG) potassium channel, sequence (Q12809 whole entry, looked up): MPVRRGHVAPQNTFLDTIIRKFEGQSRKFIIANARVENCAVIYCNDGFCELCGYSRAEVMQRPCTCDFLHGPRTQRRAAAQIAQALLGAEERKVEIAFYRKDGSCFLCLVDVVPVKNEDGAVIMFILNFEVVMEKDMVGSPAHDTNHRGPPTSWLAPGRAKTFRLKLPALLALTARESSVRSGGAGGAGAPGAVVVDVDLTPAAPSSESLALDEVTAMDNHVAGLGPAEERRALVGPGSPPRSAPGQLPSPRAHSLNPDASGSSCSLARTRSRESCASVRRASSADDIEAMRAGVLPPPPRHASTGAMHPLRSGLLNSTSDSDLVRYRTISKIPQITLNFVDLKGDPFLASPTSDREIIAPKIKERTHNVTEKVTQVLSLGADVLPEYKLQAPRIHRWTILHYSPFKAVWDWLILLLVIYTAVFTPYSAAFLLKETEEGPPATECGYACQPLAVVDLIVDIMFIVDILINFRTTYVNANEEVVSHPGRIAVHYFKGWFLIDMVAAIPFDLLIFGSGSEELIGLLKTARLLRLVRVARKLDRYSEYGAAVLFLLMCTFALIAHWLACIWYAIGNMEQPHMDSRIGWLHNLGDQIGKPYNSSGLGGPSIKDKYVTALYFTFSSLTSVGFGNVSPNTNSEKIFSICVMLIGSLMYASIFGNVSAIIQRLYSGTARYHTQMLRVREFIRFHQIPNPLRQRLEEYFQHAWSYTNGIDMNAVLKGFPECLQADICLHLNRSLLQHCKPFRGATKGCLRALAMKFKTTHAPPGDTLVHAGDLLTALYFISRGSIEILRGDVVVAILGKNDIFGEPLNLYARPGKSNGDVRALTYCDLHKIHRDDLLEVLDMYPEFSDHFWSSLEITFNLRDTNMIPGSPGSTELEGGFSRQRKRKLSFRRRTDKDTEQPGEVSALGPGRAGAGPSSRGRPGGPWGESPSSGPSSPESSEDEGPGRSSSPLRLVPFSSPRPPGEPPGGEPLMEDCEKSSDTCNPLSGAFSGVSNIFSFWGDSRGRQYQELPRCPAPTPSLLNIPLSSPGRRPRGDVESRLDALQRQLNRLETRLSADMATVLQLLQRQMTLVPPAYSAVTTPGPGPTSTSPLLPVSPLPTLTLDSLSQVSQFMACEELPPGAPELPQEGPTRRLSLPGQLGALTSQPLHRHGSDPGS
Turning to `C=CCn1c(O)c(N=Nc2c(C)n(C)n(-c3ccccc3)c2=O)c(=O)[nH]c1=S`, the “hERG current change (%, negative = inhibition) at 10uM” value came out at -1.57%.

For `Cc1ccc(S(=O)(=O)N/N=C\c2ccc(Cl)c([N+](=O)[O-])c2)cc1`, the “hERG current change (%, negative = inhibition) at 10uM” value was 18.4%.

`C/C(=N\NC(=O)CCCNc1cccc(C)c1)c1ccncc1`: the “hERG current change (%, negative = inhibition) at 10uM” value worked out at 0.987%.

Turning to `COC(=O)c1cc(C(=O)N2CCN(c3cccc(C)c3C)CC2)cc([N+](=O)[O-])c1`, the “hERG current change (%, negative = inhibition) at 10uM” value is on record as -39.6%.

With `CCCn1c(=N)c(S(=O)(=O)c2ccc(F)cc2)cc2c(=O)n3cccc(C)c3nc21`, the “hERG current change (%, negative = inhibition) at 10uM” value is given as -4.16%.

`CCc1c(O)nc(SCC(N)=O)n(-c2ccccc2F)c1=O`: the “hERG current change (%, negative = inhibition) at 10uM” value came out at 7.56%.

For the compound `Cc1ccc(CNC(=O)Cn2cnc(S(=O)(=O)N3CCC(C)CC3)c2)o1`, the “hERG current change (%, negative = inhibition) at 10uM” value was -62.1%.

For the compound `Cc1ccc(OCC(=O)N(C)CC(=O)Nc2ccc(Cl)c(C(F)(F)F)c2)c([N+](=O)[O-])n1`, the “hERG current change (%, negative = inhibition) at 10uM” value was -54.8%.

As for `CC(c1c(O)c2ccccc2[nH]c1=O)C1(C)CCC(O)C(C)(C)O1` (stereo not drawn), the “hERG current change (%, negative = inhibition) at 10uM” value was -2.48%.

For `CCOC(=O)c1cc2c(s1)-c1c(C)cccc1OC2`, the “hERG current change (%, negative = inhibition) at 10uM” value is 7.36%.

For `COc1cccc(/C=N/NC(=O)c2nc(-c3ccccc3)cc(-c3ccccc3)n2)c1O`, the “hERG current change (%, negative = inhibition) at 10uM” value came out at -9.46%.

On to `CCn1c(O)c(/C(C)=N/N2CCCCC2c2cccnc2)c(=O)[nH]c1=S` (stereo not drawn), for which the “hERG current change (%, negative = inhibition) at 10uM” value is -55.2%.

Take `CCN1CCN(C(C)CCc2ccccc2)CC1` (stereo not drawn): the “hERG current change (%, negative = inhibition) at 10uM” value worked out at -17.7%.

For the compound `O=C(NCc1cccs1)C1CCN(S(=O)(=O)c2cccc3nsnc23)CC1`, the “hERG current change (%, negative = inhibition) at 10uM” value was -13.1%.

As for `CCOC(=O)c1ccc(Nc2nc(C)cc(C)n2)cc1`, the “hERG current change (%, negative = inhibition) at 10uM” value was 16.7%.

In the case of `COc1ccc(/C=N/NC(=O)Cc2csc(Nc3cccc(C(F)(F)F)c3)n2)cc1C`, the “hERG current change (%, negative = inhibition) at 10uM” value is 10.7%.

`O=C1CC2(CCCCC2)Oc2ccc(Cl)cc21`: the “hERG current change (%, negative = inhibition) at 10uM” value was 1.26%.

In the case of `Cn1nc(-c2ccc(Cl)cc2)c2cc(C(=O)NCCCN3CCCC3)sc21`, the “hERG current change (%, negative = inhibition) at 10uM” value is -59.5%.

In the case of `COc1ccc(-n2nc3c(c2NC(=O)COc2ccccc2)CS(=O)C3)cc1` (stereo not drawn), the “hERG current change (%, negative = inhibition) at 10uM” value came out at -28.2%.

Take `Cc1nnc(-c2cnn(-c3ccccc3)c2N)n1Cc1ccccc1`: the “hERG current change (%, negative = inhibition) at 10uM” value is recorded as -1.94%.

Take `Cc1csc(N2CCCC2c2nc3cc(Cl)c(N4CCCCC4)cc3n2CCOCCO)n1` (stereo not drawn): the “hERG current change (%, negative = inhibition) at 10uM” value is -47.3%.

As for `Fc1ccc(OCCOCCN2CCNCC2)cc1.O=C(O)C(=O)O`, the “hERG current change (%, negative = inhibition) at 10uM” value was 6.98%.

Regarding `CCOC(=O)N1CCC(N2Cc3cccc(C(=O)N4CCN(c5cccc(Cl)c5)CC4)c3C2=O)CC1`, the “hERG current change (%, negative = inhibition) at 10uM” value was -63.7%.

As for `CC(C)(C)[C@]1(O)CCN2C[C@H]3c4ccccc4CCc4cccc(c43)[C@@H]2C1.Cl`, the “hERG current change (%, negative = inhibition) at 10uM” value is reported as -78.3%.

Regarding `CC(C)C(=O)N1CCN(c2ccccc2NC(=S)NC(=O)c2cccs2)CC1`, the “hERG current change (%, negative = inhibition) at 10uM” value is -2.66%.

As for `CC1CCN(CCCCOc2ccc(C(=O)c3ccccc3)cc2)CC1.O=C(O)C(=O)O`, the “hERG current change (%, negative = inhibition) at 10uM” value was -77%.

On to `CCc1ccccc1NC(=O)c1cc2ncc(Br)cn2n1`, for which the “hERG current change (%, negative = inhibition) at 10uM” value is 9.22%.

With `COc1ccc(N(C(=O)c2snc(C(N)=O)c2N)C(C(=O)NC2CCCC2)c2ccc(OC)c(OC)c2)cc1` (stereo not drawn), the “hERG current change (%, negative = inhibition) at 10uM” value is recorded as 10.9%.

As to `C#Cc1cccc(-n2nnc(C(C)=O)c2C)c1`, the “hERG current change (%, negative = inhibition) at 10uM” value was 15.5%.

As for `Cc1c(C)n(CCCN(C)C)c2ncnc(Nc3ccccc3)c12`, the “hERG current change (%, negative = inhibition) at 10uM” value is -29.3%.

Consider `CC(C)/C=C/CN1CCCC(N2CCN(c3cccc(Cl)c3)CC2)C1` (stereo not drawn), for which the “hERG current change (%, negative = inhibition) at 10uM” value was -50.7%.

In the case of `Clc1ccc2nc(-c3ccc(Br)s3)cn2c1`, the “hERG current change (%, negative = inhibition) at 10uM” value is 8.14%.

Regarding `CCOC(=O)N1CCN(C(=O)C(C)N(c2ccccc2)S(C)(=O)=O)CC1` (stereo not drawn), the “hERG current change (%, negative = inhibition) at 10uM” value is 25.1%.

`Cc1ccn(CCNC(=O)C2CCC(=O)N(CCc3ccc(Cl)cc3)C2)n1` (stereo not drawn): the “hERG current change (%, negative = inhibition) at 10uM” value is listed as -55.3%.

For the compound `COc1cccc(-c2nc(CS(=O)CC(=O)NCc3ccccc3)c(C)o2)c1` (stereo not drawn), the “hERG current change (%, negative = inhibition) at 10uM” value is recorded as -6.07%.

For the compound `CCCCCCCNC(=O)C1(CC2CC(c3ccc(Cl)cc3)=NO2)CCN(C(=O)C2(C)CC2)CC1` (stereo not drawn), the “hERG current change (%, negative = inhibition) at 10uM” value was -55.8%.

For `CC(C)CN1CCC(=O)N(CCSc2ccc(Br)cc2)CC1`, the “hERG current change (%, negative = inhibition) at 10uM” value is -61.3%.

Consider `COc1cccc(C(=O)NCCCNC(=O)c2cccc(OC)c2)c1`, for which the “hERG current change (%, negative = inhibition) at 10uM” value is listed as 1.43%.

For `COc1ccc(N(C)S(=O)(=O)c2cccc(C(=O)NC3CCCCC3C)c2)cc1` (stereo not drawn), the “hERG current change (%, negative = inhibition) at 10uM” value was -6.33%.

Consider `CCc1cc2c(=O)c(-c3nc(C)cs3)c(CCCC(=O)O)oc2cc1O`, for which the “hERG current change (%, negative = inhibition) at 10uM” value is recorded as 29.7%.

For the compound `CC(C)c1csc(CN2CCN(Cc3ccc(F)cc3)C(CCO)C2)n1` (stereo not drawn), the “hERG current change (%, negative = inhibition) at 10uM” value is -35.3%.

As for `O/N=C/c1cc2ccccc2n1Cc1ccccc1F`, the “hERG current change (%, negative = inhibition) at 10uM” value was 13.6%.

In the case of `Cc1onc(-c2ccccc2)c1C(=O)N1CCN(S(=O)(=O)c2ccccc2C(F)(F)F)CC1`, the “hERG current change (%, negative = inhibition) at 10uM” value came to 22.6%.

With `Cc1nc(N=Nc2ccc(O)cc2)n[nH]1`, the “hERG current change (%, negative = inhibition) at 10uM” value was 7.01%.

As for `COc1ccc(N2CCN(C(=O)C(=O)c3c(C)[nH]c4ccccc34)CC2)cc1`, the “hERG current change (%, negative = inhibition) at 10uM” value came out at -14.1%.

Turning to `CC(C)(C)[C@H]1C=C(C(=O)O)O[C@@H](OCCCCO)C1`, the “hERG current change (%, negative = inhibition) at 10uM” value was determined as 6.41%.

For `COc1ccc(CN2CCN(S(=O)(=O)c3ccccc3)CC2)c(OC)c1OC`, the “hERG current change (%, negative = inhibition) at 10uM” value amounted to 3.14%.

In the case of `CSc1ccccc1C(=O)NC1CCCN(c2ccc(C(F)(F)F)cn2)C1` (stereo not drawn), the “hERG current change (%, negative = inhibition) at 10uM” value worked out at -4.58%.

As to `Cc1cc(NC(=S)N(CCN2CCOCC2)Cc2ccccc2F)ccc1Cl`, the “hERG current change (%, negative = inhibition) at 10uM” value is reported as 24.1%.

In the case of `S=C(NCCc1ccccc1)N1CCCC1`, the “hERG current change (%, negative = inhibition) at 10uM” value is recorded as 9.47%.

As for `COC(=O)[C@H](CC(C)C)NC(=O)Nc1ccccc1F`, the “hERG current change (%, negative = inhibition) at 10uM” value is 16.6%.

As for `O=C(NCC1CCCCC1)c1cccc([N+](=O)[O-])c1`, the “hERG current change (%, negative = inhibition) at 10uM” value is listed as 9.98%.

As to `Cn1c(NC(=O)c2cc(Br)ccc2Cl)cc(=O)n(C)c1=O`, the “hERG current change (%, negative = inhibition) at 10uM” value was 1.62%.

For `Cc1c(C(=O)Nc2ccccc2)sc2nc(-c3ccccc3)cn12`, the “hERG current change (%, negative = inhibition) at 10uM” value came to -4.89%.
